# Inconclusive results are not listed. Where a call stands in place of a potency, no number is given. Values without a mark were called inactive. Active and inactive are the calls of the source. The call rests on the fitted dose curve; in most records, active means well fitted curve in the direction sought with a large enough effect; inconclusive means small, poorly fitted or top-dose-only effect, or another doubt; inactive means no such curve, though single readings can be large; an effect the other way counts as inactive or inconclusive.
# Tests used:
# [1] = target: Aldehyde dehydrogenase, mitochondrial (Homo sapiens) (UniProt P05091); assay: qHTS for Inhibitors of the Aldehyde Dehydrogenase Family (ALDH2) Primary screen (AID 2061308); further: nearly all actives have a fitted effect of over 55% in size
# [2] = target: Retinaldehyde dehydrogenase 3 (Homo sapiens) (UniProt P47895); assay: qHTS for Inhibitors of the Aldehyde Dehydrogenase Family (ALDH1A3) Primary screen (AID 2061315)
SMILES,Potency [1],Potency [2],"activity change, negative = inhibition [1]","activity change, negative = inhibition [2]"
S=C(NCCCc1cnc[nH]1)NCCN(Cc1ccc(Cl)c(Cl)c1)c1ccc(Br)cn1,inactive,inactive,–,–
Cc1occc1CNc1ncnc2ccc(-c3ccc4c(c3)OCO4)cc12,inactive,inactive,–,–
CC(C)(C)c1ccccc1Nc1nc(C#N)nc(NC2CCCC2)n1,inactive,inactive,–,–
C=C1C(=O)O[C@@H]2/C=C(\CO)CC/C=C(\CO)[C@H](OC(C)=O)C(OC(=O)C(C)CC)C12 (stereo partly drawn),inactive,inactive,–,–
N#Cc1ccc(S(=O)(=O)N2CCN(S(=O)(=O)c3ccc4c(c3)OCCO4)CC2)cc1,inactive,inactive,–,–
COc1cc(O)c(C(CC(=O)N2CC(C)CC(C)C2)c2ccc(O)cc2)c(OC)c1 (stereo not drawn),inactive,inactive,–,–
CCCN1CCN(c2cccc(Nc3nn4c(=O)c5ccccc5nc4s3)c2)CC1,inactive,inactive,–,–
Cc1cc(NC(=S)N2CCN(c3cccc(C(F)(F)F)c3)CC2)nc2ccccc12,inactive,inactive,–,–
O=C(N1CCc2cc([S+](=O)([O-])N3CCN([S+](=O)([O-])c4c(F)cccc4F)CC3)ccc2C1)C(F)(F)F,inactive,inactive,–,–
C#CCOc1ccc(-c2nnc3n2N=C(c2ccc(OC)c(OCC(C)=O)c2)CS3)cc1,inactive,inactive,–,–
Cc1ccc(S(=O)(=O)Nc2ccc(C(=O)Nc3nc(-c4ccccc4)cs3)cc2Cl)cc1,inactive,inactive,–,–
O=C1CCc2cc(S(=O)(=O)Nc3cccc(Oc4ccccc4)c3)ccc2N1,inactive,inactive,–,–
CCc1cccc(Nc2nn3c(=O)c4ccccc4nc3s2)c1,inactive,inactive,–,–
FC(F)(F)c1ccccc1-c1nc(NCc2cccs2)c2ccccc2n1,inactive,inactive,–,–
COc1cccc(C2=Nn3c(nnc3-c3ccc(OC)c(OC)c3)SC2)c1,inactive,inactive,–,–
O=C(Cc1nnc(CNC(=O)c2ccccc2)s1)Nc1ccc(C(F)(F)F)cc1Cl,inactive,inactive,–,–
CC(C)Nc1nc(C#N)nc(Nc2ccccc2)n1,inactive,inactive,–,–
COc1ccc(NC(=O)c2[nH]c(C)c(C(C)=O)c2C)cc1[S+](=O)([O-])Nc1ccccc1C#N,inactive,inactive,–,–
O=C(Nc1ccc(Cl)c(S(=O)(=O)N2CCOCC2)c1)c1ccc(S(=O)(=O)N2CCOCC2)cc1,inactive,inactive,–,–
O=C(Nc1ccc2ccccc2c1)Nc1nnc(-c2ccc(O)cc2)s1,inactive,inactive,–,–
CN(C)c1cccc(NS(=O)(=O)c2ccc(NC(=O)Cc3ccc(Cl)c(Cl)c3)cc2)c1,inactive,inactive,–,–
Cc1cc(C)n2ncc(C(=O)Nc3cc(Cl)cc(Cl)c3)c2n1,inactive,inactive,–,–
O=C(COC(=O)CNC(=O)C1CCCCC1)Nc1ccccc1Cl,inactive,inactive,–,–
Cc1ccc(OCCn2c(CCNC(=O)Cc3ccc(F)cc3F)nc3ccccc32)cc1,inactive,inactive,–,–
CCCCN(C)C(=O)Cn1nc(-c2ccc(C(F)(F)F)cc2)ccc1=O,inactive,inactive,–,–
CCC/C=C\C=C/CCc1cc(O)c([C@@H]2O[C@H](CO)[C@@H](O)[C@H](O)[C@H]2O)c(O)c1C(=O)OC,inactive,inactive,–,–
O=C(Cn1ncccc1=O)NCCc1ccccc1,inactive,inactive,–,–

SMILES,Potency [1],Potency [2],"activity change, negative = inhibition [1]","activity change, negative = inhibition [2]"
CCCCc1nnc(-c2cnn(C)c2N)n1CCCn1ccnc1,inactive,inactive,–,–
O=C(O)c1ccc2c(c1)C(=O)N([C@H](Cc1ccc3ccccc3c1)C(=O)O)C2=O,inactive,inactive,–,–
CC(C)C(OC(=O)CNC(=O)c1ccccc1)C(=O)Nc1cc(C(F)(F)F)ccc1Cl (stereo not drawn),inactive,inactive,–,–
c1cncc(-c2ccc3ncnc(NCc4cccs4)c3c2)c1,inactive,inactive,–,–
O=S(=O)(c1cccc(Br)c1)N1CCN(S(=O)(=O)c2ccc3c(c2)OCCO3)CC1,inactive,inactive,–,–
COc1cccc(C2c3c(ncn(-c4cccc(Cl)c4)c3=N)Oc3ccc4ccccc4c32)c1 (stereo not drawn),inactive,inactive,–,–
CC(C)(C)c1cc(O)c(CN)c(C(C)(C)C)c1,inactive,inactive,–,–
O=C(Nc1ncc(-c2ccccc2)s1)c1ccc(-c2cccc([N+](=O)[O-])c2)o1,inactive,inactive,–,–
Cc1ccnc(NC(=S)N2CCN(c3cccc(C(F)(F)F)c3)C2)c1,inactive,inactive,–,–
O=[S+]([O-])(c1ccc2ncsc2c1)N1CCN([S+](=O)([O-])c2c(F)cccc2F)CC1,inactive,inactive,–,–
CC(C)Oc1ccccc1C(=O)Nc1nc(-c2ccccc2)cs1,inactive,inactive,–,–
CC(C)CN1CCN(C(=O)COC(=O)c2ccc(S(C)(=O)=O)c([N+](=O)[O-])c2)CC1,inactive,inactive,–,–
NCCCCC(=O)Nc1ccc(Cl)cc1C(=O)c1ccc[nH]1,inactive,inactive,–,–
Nc1nc(NCC2CCC(CNS(=O)(=O)c3cccc4ccccc34)CC2)nc2ccccc12 (stereo not drawn),inactive,inactive,–,–
Cc1cccc(S(=O)(=O)Nc2cnccc2C(=O)Nc2nc(-c3ccccc3)cs2)c1,inactive,inactive,–,–
C#CCOc1cccc(-c2nnc3n2N=C(c2ccc(OC)c(OCC(C)=O)c2)CS3)c1,inactive,inactive,–,–
Cn1nnnc1Sc1ncnc2scc(-c3cccc4ccccc34)c12,inactive,inactive,–,–
Cn1c2cc(CO)sc2c2cnn(Cc3ccccc3F)c(=O)c21,inactive,inactive,–,–
COc1ccccc1-c1csc(N2CCC(C(N)=O)CC2)n1,inactive,inactive,–,–
NC(=O)C1CCN(c2nc(-c3ccc4c(c3)OCCCO4)cs2)CC1,inactive,inactive,–,–
O=C(Nc1nc(-c2ccccc2)cs1)c1ccncc1NS(=O)(=O)c1ccc(F)cc1,inactive,inactive,–,–
CN(C)c1cccc(-c2nc(N3CCC(C(N)=O)CC3)ncc2F)c1,inactive,inactive,–,–
COc1cccc(CNc2ccc(S(=O)(=O)Nc3nc(C)cs3)cc2)c1O,inactive,inactive,–,–
O=S(=O)(Nc1cccc2cccnc12)c1ccccc1,inactive,inactive,–,–
O=C1CCc2cc(S(=O)(=O)Nc3ccc4c(c3)OCCO4)ccc2N1,inactive,inactive,–,–
C[C@@H]1O[C@@H](O[C@H]2[C@@H](OC(=O)[C@]34CCC(C)(C)CC3C3=CCC5[C@@]6(C)C[C@H](O)[C@H](O[C@@H]7O[C@H](CO)[C@@H](O)[C@H](O)[C@H]7O[C@@H]7OC[C@@H](O)[C@H](O)[C@H]7O)[C@@](C)(C(=O)O)C6CC[C@@]5(C)[C@]3(C)CC4)OC[C@H](O)[C@@H]2O)[C@H](O)[C@H](O)[C@H]1O[C@@H]1OC[C@@H](O)[C@H](O)[C@H]1O (stereo partly drawn),–,–,6.76% [at 11.2 µM],0.185% [at 11.2 µM]
CC(C)c1ccccc1SC1=NS(=O)(=O)c2ccccc21,inactive,inactive,–,–

SMILES,Potency [1],Potency [2],"activity change, negative = inhibition [1]","activity change, negative = inhibition [2]"
CC(O)c1ccc(-c2ccc3ncnc(NCCc4cnc[nH]4)c3c2)o1 (stereo not drawn),inactive,inactive,–,–
O=C(Nc1cc(C(F)(F)F)ccc1Cl)C(O)Cc1ccccc1 (stereo not drawn),inactive,inactive,–,–
CCCCc1ccc(C(=O)Nc2ccc(S(=O)(=O)Nc3nccs3)cc2)cc1,inactive,inactive,–,–
c1ccc2c(Nc3nnc(-c4ccncc4)s3)cccc2c1,inactive,inactive,–,–
COc1cccc(C2C(C#N)=C(NC(=O)NCc3ccccc3)Oc3ccc4ccccc4c32)c1 (stereo not drawn),inactive,inactive,–,–
O=C(Nc1ccc(Cl)c(S(=O)(=O)N2CCOCC2)c1)c1ccc(S(=O)(=O)N2CCCCC2)cc1,inactive,inactive,–,–
CCc1ccc(NC(=O)c2cnn3c(C)cc(C)nc23)cc1,inactive,inactive,–,–
O=C(c1ccccc1)N(C(=O)c1ccccc1)c1ncnc2c1C(c1ccccc1)c1c(ccc3ccccc13)O2 (stereo not drawn),inactive,inactive,–,–
CC(=O)Nc1ccc(S(=O)(=O)Nc2cccc3cccnc23)cc1,inactive,inactive,–,–
C=C1C(=O)OC2/C=C(\C)CC/C=C(\C(=O)O)CC/C=C(\C)CCC12 (stereo not drawn),inactive,inactive,–,–
COc1ccc(N2C(=O)c3ccccc3S2(=O)=O)cc1,inactive,inactive,–,–
CC1(C)CC2CC(C)(CN2S(=O)(=O)c2ccc(C(=O)Nc3ccc(Cl)cc3)cc2)C1 (stereo not drawn),inactive,inactive,–,–
CCn1cnc2c(NCCc3cccnc3)nc(C#N)nc21,inactive,inactive,–,–
Cc1cnc(-c2ccccc2C(C)C)nc1NCc1cccs1,inactive,inactive,–,–
O=S(=O)(NC[C@@H]1CCC[C@H](CNS(=O)(=O)c2c(F)cccc2F)C1)c1ccc2c(c1)OCCO2,inactive,inactive,–,–
CC1(C)CC[C@]23CO[C@@]4(CCC5[C@@]6(C)CC[C@H](O[C@@H]7OC[C@H](O[C@@H]8O[C@H](CO)[C@@H](O)[C@H](O)[C@H]8O[C@@H]8OC[C@@H](O)[C@H](O)[C@H]8O)[C@H](O)[C@H]7O[C@@H]7O[C@H](CO)[C@@H](O)[C@H](O)[C@H]7O)[C@@](C)(CO)C6CC[C@@]5(C)[C@]4(C)C[C@H]2O)[C@@H]3C1 (stereo partly drawn),inactive,inactive,–,–
O=S(=O)(c1ccsc1)N1CCN(c2nc(-c3cccs3)nc3ccccc23)CC1,inactive,inactive,–,–
O=C1CCCC2=C1C1(CCCC1)N=C(Nc1nc3cc4ccccc4cc3o1)N2,inactive,inactive,–,–
O=C(Nc1cc(C(F)(F)F)ccc1Cl)[C@H](O)CCc1ccccc1,inactive,inactive,–,–
Cc1cccc(-n2cnc3cc(C(=O)NC4CCCCC4)ccc32)c1,inactive,inactive,–,–
CC(=O)c1ccc(NC(=O)Nc2nnc(-c3ccncc3)s2)cc1,inactive,inactive,–,–
CC(C)(O)C1Cc2c(ccc(C(=O)CCc3ccccc3)c2O)O1 (stereo not drawn),inactive,inactive,–,–
O=c1ccc2ccc(OCCCCN3CCN(c4cccc5sccc45)CC3)cc2[nH]1,inactive,inactive,–,–
Cc1ccccc1NC(=O)CN1C(=O)N/C(=C\c2cccn2-c2cccc(C(=O)O)c2)C1=O,inactive,inactive,–,–
COc1ccc(C2=Nn3c(nnc3-c3ccccc3O)SC2)c(OC)c1,inactive,inactive,–,–

# From PubChem BioAssay (NCATS)
